Hit rate of the full screen: of about 17,000 compounds, about 220 (1.3%) were called active.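 How the source made its calls: active means spot fluorescence over background significantly raised, with a chance value under 7% in all four replicate spots of the compound; inactive means the rest.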 Shown is part of a subset that was picked to be rich in actives.
target: Nuclear factor NF-kappa-B p105 subunit (Homo sapiens) (UniProt P19838); experiment: small molecules binding NF-kappa-B p105/p50 – biochemical, small molecule microarray, anti-His fluorescence, primary screen (AID 624139);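 further: probe protein is his-tagged human p50 processed subunit at 1 µg/ml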
Sequence (P19838 1-433 limits assumed): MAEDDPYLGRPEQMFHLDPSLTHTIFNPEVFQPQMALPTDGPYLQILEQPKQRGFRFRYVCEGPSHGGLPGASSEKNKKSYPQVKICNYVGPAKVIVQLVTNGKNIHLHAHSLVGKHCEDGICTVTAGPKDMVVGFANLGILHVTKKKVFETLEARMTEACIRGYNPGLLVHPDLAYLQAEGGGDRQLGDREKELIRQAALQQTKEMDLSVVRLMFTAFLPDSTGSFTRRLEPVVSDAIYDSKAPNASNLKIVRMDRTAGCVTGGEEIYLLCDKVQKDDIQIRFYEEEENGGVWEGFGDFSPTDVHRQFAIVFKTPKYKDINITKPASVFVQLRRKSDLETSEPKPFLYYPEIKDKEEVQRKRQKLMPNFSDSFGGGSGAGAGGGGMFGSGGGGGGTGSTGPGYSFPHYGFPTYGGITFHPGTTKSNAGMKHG

outcome, inactive:
CC(C)NC(=O)Nc1ccc2c(c1)C(=O)N([C@@H](C)CO)C[C@H](C)[C@@H](CN(C)C)O2
C[C@@H]1CN([C@H](C)CO)C(=O)c2cc(NS(=O)(=O)c3cccs3)ccc2O[C@@H](C)CCCCO[C@@H]1CN(C)S(=O)(=O)c1cccs1
Cc1ccc(S(=O)(=O)N(C)CC(=O)Nc2cccc(C(F)(F)F)c2)cc1
C/C(=C/CC[C@@H](CO)[C@H]1CC[C@@]2(C)[C@@H]3CC[C@H]4C(C)(C)[C@@H](O[C@@H]5O[C@H](CO)[C@@H](O)[C@H](O)[C@H]5O)C[C@H](O)[C@@]45C[C@@]35CC[C@]12C)CO
COc1ccc(CN(C)C[C@H]2Oc3ccc(NC(=O)CCN4CCOCC4)cc3C(=O)N([C@@H](C)CO)C[C@H]2C)cc1
Cc1nnc(SCc2ccc(C(=O)c3ccc(Cl)cc3)o2)n1-c1ccccc1
CC(C)NC(=O)N(C)C[C@H]1Oc2ccc(NS(=O)(=O)c3cn(C)cn3)cc2CC(=O)N([C@@H](C)CO)C[C@H]1C
Cc1ccc(NC(=O)c2ccc(NCc3cccnc3)c([N+](=O)[O-])c2)cc1
CN(C)c1nc(Nc2nc3ccccc3[nH]2)nc(N(C)C)n1
COc1ccc(S(=O)(=O)N(C)C[C@@H]2Oc3ccc(NC(=O)Cc4ccccc4)cc3CC(=O)N([C@@H](C)CO)C[C@H]2C)cc1
CO[C@H]1O[C@H](CO)[C@@H](OC(=O)Nc2ccccc2)[C@H](OC(=O)Nc2ccc3c(c2)OCO3)[C@H]1OC(=O)Nc1ccc2c(c1)OCO2
CCOC(=O)c1sc(NC(=S)Nc2ccc3c(c2)OCCO3)c(C(=O)OCC)c1C
C[C@@H]1CN([C@H](C)CO)C(=O)c2cccc(NC(=O)Nc3ccc(C(F)(F)F)cc3)c2O[C@H]1CN(C)S(=O)(=O)c1ccc(Cl)cc1
COc1cc(C)c(C(=O)Oc2cc(C)c(C(=O)Oc3cc(C)c(C(=O)NC(C)C(=O)O)c(O)c3)c(O[C@@H]3O[C@H](CO)[C@@H](O)[C@H](O)[C@H]3OC(C)=O)c2)c(OC)c1 (stereo partly drawn)
COc1cc(/C(C)=C/C(C)=C\C(=O)O)oc(=O)c1C
C[C@@H]1CN([C@@H](C)CO)C(=O)CCCn2nncc2CO[C@H]1CN(C)Cc1ccc(C(F)(F)F)cc1
C[C@@H]1CN([C@H](C)CO)C(=O)c2cc(NC(=O)CCCN(C)C)ccc2O[C@H]1CN(C)Cc1ccc(C(=O)O)cc1
COc1cccc(/C=C(\C#N)C(=O)Nc2c(C)n(C)n(-c3ccccc3)c2=O)c1
C[C@@H]1CN([C@@H](C)CO)C(=O)Cc2cc(NC(=O)CCC(F)(F)F)ccc2O[C@@H]1CN(C)C(=O)Nc1cccc2ccccc12
C[C@H](CO)N1C[C@H](C)[C@@H](CN(C)Cc2cccc3c2OCCCO3)OCc2cn(nn2)CCCC1=O
C[C@H]1CN([C@@H](C)CO)C(=O)c2cc(NC(=O)C3CC3)ccc2O[C@@H]1CN(C)S(=O)(=O)c1cn(C)cn1
C[C@H]1CCCCO[C@@H](CN(C)C(=O)Nc2ccccc2)[C@@H](C)CN([C@@H](C)CO)C(=O)c2cc(NC(=O)CCC(F)(F)F)ccc2O1
COC(=O)c1c(NC(=S)Nc2ccc(S(=O)(=O)NC34CC5CC(CC(C5)C3)C4)cc2)sc2c1CCC2
O=C1C(=O)N(CCn2c3ccccc3c3nc4ccccc4nc32)c2ccccc21
C[C@@H]1CN([C@H](C)CO)C(=O)CCCn2cc(nn2)CO[C@H]1CN(C)C(=O)Nc1ccc(N2CCCCC2)cc1
CC1(C)CC[C@@]2(C(=O)O)C(C1)C1=CCC3[C@@]4(C)CC[C@H](O)C(C)(C)C4CC[C@@]3(C)[C@]1(C)C[C@H]2O (stereo partly drawn)
C[C@H](CO)N1C[C@H](C)[C@H](CN(C)C(=O)NC2CCCC2)Oc2ncc(-c3ccc(F)cc3)cc2C1=O
Cc1noc(C)c1S(=O)(=O)N(C)C[C@H]1Oc2ccc(NC(=O)Nc3cccc4ccccc34)cc2CC(=O)N([C@@H](C)CO)C[C@H]1C
C=C1CCCC(C)(C(=O)OC)C1CC/C(C)=C/CCC1=CC(=O)OC1 (stereo not drawn)
C[C@@H]1CN([C@@H](C)CO)C(=O)c2cccc(NC(=O)c3nc4ccccc4s3)c2O[C@H]1CN(C)S(=O)(=O)c1cccs1
COc1ccc([Si](C)(C)[C@@H]2[C@@H](CCO)O[C@]3(C(=O)N(Cc4ccccc4)c4ccc(N5CCC5=O)cc43)[C@H]2C)cc1
C[C@H]1CCCCO[C@H](CN(C)C)[C@@H](C)CN([C@@H](C)CO)C(=O)c2cc(NC(=O)CCCN(C)C)ccc2O1
C[C@@H]1CN([C@H](C)CO)C(=O)Cc2cc(NC(=O)Cc3cn(C)c4ccccc34)ccc2O[C@@H]1CN(C)Cc1ccc(C(F)(F)F)cc1
C[C@@H]1CCCCO[C@@H](CN(C)C(=O)CCC(F)(F)F)[C@@H](C)CN([C@H](C)CO)C(=O)c2cc(NC(=O)CCC(F)(F)F)ccc2O1
C[C@@H]1CN([C@H](C)CO)C(=O)c2cc(NC(=O)C3CC3)ccc2O[C@@H]1CN(C)C
C[C@@H]1CN([C@H](C)CO)C(=O)CCCn2cc(nn2)CO[C@@H]1CN(C)Cc1ccc2cccnc2c1
COCCOC(=O)N1C(=O)[C@@]2(c3cc(C#CCC(C(=O)OC)C(=O)OC)ccc31)[C@H](c1ccc(OCCO)cc1)N1[C@H](c3ccccc3)[C@H](c3ccccc3)OC(=O)[C@H]1[C@@H]2C(=O)NC[C@H](O)c1ccccc1
C[C@H](CO)N1C[C@H](C)[C@H](CN(C)Cc2ccncc2)Oc2ccc(NC(=O)Nc3ccc(F)cc3)cc2C1=O
